DAX1 inh: inhibits human nuclear receptor DAX1 | P51843 | HEK293 Gal4-DAX1 luciferase reporter, luminescence | inhibition, % at 6.75 µM | 0.99% of 340,000 active;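 active = inhibition above the mean over all tested compounds plus 3 SD, cut at about 4.2% in these data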;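 note: inhibition shows as a rise in luminescence from relieved DAX1 repression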
HSF1 activator: increases HSF-1 driven luciferase reporter signal. 1.7% of 300,000 active. activation, % at 9 µM. NIH3T3-HGL HSF-1 luciferase reporter, MG132, 8 h; 100% = twice DMSO control signal. AID 504408;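 active = mean replicate activation of at least 50% with a set share of replicates each reaching 50%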
HSF1 inhib: HSF1 inhibition | NIH3T3-HGL HSE-luciferase, MG132-induced, luminescence 8 h; hits give low values | activity change, negative = inhibition, % at 7.5 µM (by protocol) | 0.77% of 300,000 active;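 active = more than half of replicate wells show activity change below -50%, luminescence cut by over half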;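 note: luciferase reports HSF-1 transcriptional activity via heat shock element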
GAA850 FXN act: frataxin GAA850 promoter activation | activation, % at 6 µM | HEK293 lucGAA850 FXN promoter luciferase reporter, 24 h; percent of 10 µM SAHA response | 0.56% of 360,000 active;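 active = activation above the average of all compounds screened plus 3 SD, cutoff fixed separately per campaign, cut at about 7.5% in these data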
HSP90 refold inh: inhibitors of HSP90 luciferase refolding in rabbit reticulocyte lysate; luciferase refolding luminescence, 3 h; inhibition, % at 5.6 µM; 0.91% of 290,000 active;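 active = inhibition above the screen-wide mean plus 3 SD, computed separately per campaign, cut at about 16% in these data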;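 note: inhibitors lower the luminescence because luciferase stays unfolded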
AHR act: activates the human aryl hydrocarbon receptor. P35869. AHR-responsive luciferase reporter cells, luminescence. activation, % at 5 µM. 2.5% of 320,000 active. AID 2796; in the data active = activation above about 47%
Target sequence (P35869 whole entry, looked up): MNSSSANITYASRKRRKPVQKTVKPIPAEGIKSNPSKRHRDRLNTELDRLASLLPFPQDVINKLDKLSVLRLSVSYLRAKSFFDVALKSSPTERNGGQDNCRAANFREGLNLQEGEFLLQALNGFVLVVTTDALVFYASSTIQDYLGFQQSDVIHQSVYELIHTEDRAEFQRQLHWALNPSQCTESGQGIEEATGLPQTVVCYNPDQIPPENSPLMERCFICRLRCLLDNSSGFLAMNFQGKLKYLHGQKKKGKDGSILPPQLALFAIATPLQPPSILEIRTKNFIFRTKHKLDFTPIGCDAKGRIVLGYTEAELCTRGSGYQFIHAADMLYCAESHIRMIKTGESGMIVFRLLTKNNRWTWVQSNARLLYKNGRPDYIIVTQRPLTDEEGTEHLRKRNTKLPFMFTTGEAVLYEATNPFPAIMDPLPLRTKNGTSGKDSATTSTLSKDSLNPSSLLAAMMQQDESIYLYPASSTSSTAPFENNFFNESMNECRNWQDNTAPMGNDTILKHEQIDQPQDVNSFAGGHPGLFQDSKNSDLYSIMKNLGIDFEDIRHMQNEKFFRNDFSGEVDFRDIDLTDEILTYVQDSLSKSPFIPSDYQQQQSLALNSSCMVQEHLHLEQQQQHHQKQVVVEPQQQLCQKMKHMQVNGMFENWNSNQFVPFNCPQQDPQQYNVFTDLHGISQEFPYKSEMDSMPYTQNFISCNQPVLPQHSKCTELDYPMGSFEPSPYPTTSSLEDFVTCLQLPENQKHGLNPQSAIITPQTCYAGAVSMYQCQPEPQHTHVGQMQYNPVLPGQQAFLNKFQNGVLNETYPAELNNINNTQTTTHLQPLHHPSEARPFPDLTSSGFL
HSP90 inh confirm: HSP90 inhibition, confirmation assay. shares compounds with HSP90 refold inh. rabbit reticulocyte lysate, luciferase refolding luminescence, 3 h. inhibition, % at 5.9 µM. 64% of 2,300 active. AID 1846; in the data active = inhibition above about 18%
luciferase ctr: blocks native firefly luciferase in HSP90 counter-screen | 48% of 2,300 active | purified native firefly luciferase, luminescence | shares compounds with HSP90 refold inh | inhibition, % at 5.9 µM | AID 1847;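 active = inhibition above the mean inhibition of all tested sample wells plus 3 SD, cut at about 10% in these data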
Large screens that a line does not name were inactive (follow-up assays come after a bar, where shown). The list is not random: actives were taken first. Their share in the collection is about 5.9%.

CCCCn1c(NC(C)=O)c(C#N)c2nc3ccccc3nc21	HSP90 refold inh 24 | HSP90 inh confirm inactive | luciferase ctr inactive
CCC(=O)Nc1ccc(OC)cc1OC	none
Cc1onc(-c2cccc(Cl)c2Cl)c1C(=O)O/N=C(\N)c1ccc([N+](=O)[O-])o1	HSP90 refold inh 33 | HSP90 inh confirm inactive | luciferase ctr inactive
Cc1ccc(O)c(Nc2c3ccccc3nc3ccccc23)c1	HSP90 refold inh 39 | HSP90 inh confirm inactive | luciferase ctr inactive
O=C(Nc1ccc(Cl)cc1)Nc1ccccc1C(=O)O	HSF1 activator 54, HSP90 refold inh 27 | HSP90 inh confirm 46 | luciferase ctr 43
O=C(NCCc1ccccc1)c1ccccc1NC(=O)C1CC=CCC1C(=O)O (stereo unspecified)	HSP90 refold inh 45 | HSP90 inh confirm inactive | luciferase ctr inactive
O=C(O)CCCCCn1c(SCC(=O)N2CCCC2)nc2ccsc2c1=O	HSP90 refold inh 64 | HSP90 inh confirm inactive | luciferase ctr inactive
Cc1ccc(C(=O)Nc2ccc(C(=O)O)cc2NC(=O)c2ccc(C)cc2)cc1	HSF1 inhib -51, HSP90 refold inh 60 | HSP90 inh confirm 55 | luciferase ctr 37
CCOc1ccc(NC(=O)c2cc(F)c(F)cc2Cl)cc1OCC	HSP90 refold inh 24 | HSP90 inh confirm inactive | luciferase ctr inactive
CC(=O)Nc1ccc(N(C(=O)c2ccco2)C(C(=O)NC2CCCC2)c2ccncc2)cc1 (stereo unspecified)	none
COC(=O)CNC(=O)Cn1ccc2ccccc2c1=O	none
C=CCn1c(NC(=O)c2ccccc2Cl)c(C#N)c2nc3ccccc3nc21	HSP90 refold inh 49 | HSP90 inh confirm inactive | luciferase ctr inactive
Cc1cccc(NC(=O)CN2C(=O)N/C(=C/c3ccc(C)s3)C2=O)c1	none
O=C(COC(=O)c1cnccn1)c1ccc([N+](=O)[O-])cc1	HSP90 refold inh 38 | HSP90 inh confirm inactive | luciferase ctr inactive
Cc1nc(C)c(-c2ccc(SCc3ccc(Cl)cc3)nn2)s1	none
NS(=O)(=O)c1ccc(CCNC(=O)C2CCCO2)cc1 (stereo unspecified)	none (no result: AHR act)
CCN(CC)S(=O)(=O)c1cccc(C(=O)NCCCn2ccnc2)c1	none
COC(=O)c1cccc(NC(=O)NC(=O)c2ccccc2Cl)c1	HSP90 refold inh 29 | HSP90 inh confirm 71 | luciferase ctr 16
COc1cccc(NC(=O)COc2c(F)c(F)c(C(F)(F)F)c(F)c2F)c1	none
COc1ccccc1C(=O)NCCC(=O)Nc1ccc(S(=O)(=O)N2CC(C)CC(C)C2)cc1 (stereo unspecified)	none (no result: HSF1 activator, HSF1 inhib, HSP90 refold inh)
CC1C(=O)N(Cc2cn(Cc3ccco3)nn2)CCS(=O)(=O)N1Cc1ccc(-c2cccc(N(C)C)c2)cc1 (stereo unspecified)	none (no result: HSF1 activator, HSF1 inhib, HSP90 refold inh, AHR act)
Cn1c(SCc2ccccc2[N+](=O)[O-])nnc1-c1cccnc1	none
COc1ccc(-c2nc(-c3ccc(Br)o3)no2)cc1	none
Cc1cc(C)c2cccc(NC(=S)NC(=O)c3ccccc3)c2n1	none
COc1ccc(NS(=O)(=O)c2cn(C)nc2C)cc1	none
Cc1ccc(C(=O)Nc2cccc(C(=O)N/N=C/c3ccccc3F)c2)cc1	HSP90 refold inh 19 | HSP90 inh confirm inactive | luciferase ctr inactive
Cc1ccc(C(=O)Nc2ccc3nccnc3c2)cc1	HSP90 refold inh 26 | HSP90 inh confirm 33 | luciferase ctr inactive
Cc1ccc(C(=O)Nc2cccc(C(=O)O)c2)cc1	HSF1 inhib -72, HSP90 refold inh 82 (no result: DAX1 inh, GAA850 FXN act) | HSP90 inh confirm 88 | luciferase ctr 83
Cc1cc(Cl)ccc1OCC(=O)Nc1nc(-c2cccs2)cs1	none
Cc1ccc(-c2onc3ccc(C4OCCO4)cc23)cc1	HSP90 refold inh 35 | HSP90 inh confirm inactive | luciferase ctr inactive
O=C(Cc1cccc(NC(=O)C2CCN(C(=O)C3CCCC3)CC2)c1)Nc1cccc(C(=O)N2CCOCC2)c1	none (no result: HSF1 activator, HSF1 inhib, HSP90 refold inh, AHR act)
COc1ccc(CN2CCN(S(=O)(=O)c3ccc(NC(C)=O)cc3)CC2)cc1	HSP90 refold inh 24 | HSP90 inh confirm inactive | luciferase ctr inactive
COc1ccc(-c2cc(-c3ccccc3)nc(SCC(=O)Nc3nccs3)c2C#N)cc1	none
Cc1nn(-c2ccccc2)c2nc(Cl)c(C(=O)O)cc12	none
Cc1cccc(N(Cc2ccccc2)C(=O)CSC(C)C(=O)Nc2cc(C)on2)c1 (stereo unspecified)	none (no result: HSP90 refold inh)
Cc1cc(C)nc(-n2nc(C)c(C3(O)C(=O)Nc4ccc(F)cc43)c2N)n1 (stereo unspecified)	none
CSc1ccccc1OCc1cc(C(=O)NCCCn2nc(C)cc2C)no1	none
CC(=O)NCCN=Cc1sc2ccccc2c1O	HSP90 refold inh 20 | HSP90 inh confirm inactive | luciferase ctr inactive
CCN(c1cccc(C)c1)S(=O)(=O)c1nnc(NC(=O)c2ccco2)s1	none
CCCCn1c(NC(=O)c2ccc(Br)o2)c(S(=O)(=O)c2ccccc2)c2nc3ccccc3nc21	HSP90 refold inh 34 (no result: HSF1 activator, HSF1 inhib) | HSP90 inh confirm inactive | luciferase ctr inactive
COc1ccccc1NC(=O)c1cnc(SC)nc1	none
O=C(CNS(=O)(=O)c1ccc(Br)s1)NCc1ccccc1	HSF1 activator 69, HSP90 refold inh 17 | HSP90 inh confirm inactive | luciferase ctr inactive
c1csc(-c2nc(CN3CCSCC3)cs2)c1	HSP90 refold inh 27 | HSP90 inh confirm 55 | luciferase ctr 31
Cc1ccc(S(=O)(=O)N2CCCC2=O)c(C)c1N(C)S(C)(=O)=O	none
CC(=O)C1=C(C)NC(SCC(=O)c2ccc(Cl)c(Cl)c2)=C(C#N)C1c1ccco1 (stereo unspecified)	none
CC1(C(=O)NS(=O)(=O)C2CC2)CCCN(C(=O)C2(c3ccc(Cl)cc3)CCCC2)C1 (stereo unspecified)	none (no result: DAX1 inh, HSF1 activator, HSF1 inhib, HSP90 refold inh, AHR act)
O=C(O)CCCNc1cc(N2CCC3(CC2)OCCO3)c2noc3c2c1C(=O)c1ccccc1-3	HSP90 refold inh 31 (no result: DAX1 inh, HSF1 activator, HSF1 inhib, GAA850 FXN act) | HSP90 inh confirm 30 | luciferase ctr 29
Cc1ccccc1OCC(=O)Nc1cccc(C(=O)O)c1	HSP90 refold inh 97 (no result: HSF1 activator, HSF1 inhib, AHR act) | HSP90 inh confirm 91 | luciferase ctr 86
CSc1ccc(/C=C/C(=O)N2CCN(c3ccccn3)CC2)cc1	none
O=C(NCCc1ccccc1)c1ccccc1Cl	HSP90 refold inh 43 | HSP90 inh confirm 58 | luciferase ctr 50
COc1ccccc1C(=O)N(CCC1CCCN1C)c1nc2ccccc2s1 (stereo unspecified)	HSF1 inhib -72, HSP90 refold inh 67 | HSP90 inh confirm 70 | luciferase ctr 69
CCOc1ccc2nc(N/C(N)=N/S(=O)(=O)c3ccc(C)cc3)nc(C)c2c1	none (no result: HSF1 activator, HSF1 inhib, HSP90 refold inh, AHR act)
O=C(NCc1ccccc1)C(=O)Nc1cccc(C(=O)O)c1	HSP90 refold inh 42 | HSP90 inh confirm 71 | luciferase ctr 73
COc1ccccc1C(=O)O/N=C(\N)c1ccccn1	HSP90 refold inh 28 | HSP90 inh confirm inactive | luciferase ctr inactive
O=c1c2sc(-c3ccccc3)cc2nc2n1CCC2	HSP90 refold inh 24 | HSP90 inh confirm 48 | luciferase ctr 32
CCCNC(=O)C(Cc1ccccc1)NS(=O)(=O)c1cccc2nsnc12 (stereo unspecified)	none
COc1ccc(OC(C)C(=O)Nc2cccc(OC)c2)cc1 (stereo unspecified)	HSP90 refold inh 17 | HSP90 inh confirm inactive | luciferase ctr inactive
